Tau fil binding: binds recombinant human tau filaments | AID 596 | Potency, µM (series often up to 57.1 µM), without a hit: at the highest dose activity change, negative = inhibition | 2% of 71,000 active | P10636 | recombinant tau filaments, thioflavin S fluorescence, 15 h; filaments grown with octadecylsulfate alongside compound;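 further: potency means the concentration at half of the fitted maximal effect; on the % scale 0 is the no-effect control and ±100 the full control effect; actives lower thioflavin S fluorescence by blocking filaments or displacing dye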
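Read-out: ThS fluorescence, 450 nm excitation/510 nm emission; lower signal marks blocked filament formation or displaced dye. Tau at 1 uM with 30 uM ODS, 10 uM ThS, 5 mM DTT, 100 mM NaCl, 10 mM HEPES pH 7.4; 15 h, 37 C.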
Casp1 inh: blocks human caspase-1 allosterically or competitively; P29466; 0.03% of 75,000 active; Caspase-1 enzyme, Ac-WEHD-AFC fluorogenic rate; Potency, µM (series often up to 57.5 µM), without a hit: at the top dose activity change, negative = inhibition, usual class: inhibitors;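 further: potency means the concentration at half of the fitted maximal effect; plate controls were vehicle for no effect and no substrate for full effect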
Hsp90 Hop PPI: changes Hsp90-Hop TPR2A binding signal, up or down; AlphaScreen TPR2A-His6 binding biotin-Hsp90 C-terminal peptide; Potency, µM (top dose mostly 57 µM), without a hit: at the highest dose activity change, negative = inhibition; 0.44% of 71,000 active; active means well fitted curve in either direction with a large enough effect; inconclusive means small, poorly fitted or top-dose-only effect, or another doubt; further: potency means the concentration at half of the fitted maximal effect; on the % scale 0 is the no-effect control and ±100 the full control effect
15-hLO-2 inh: 15-hLO-2 (ALOX15B) enzyme inhibition | O15296 | purified 15hLO-2, xylenol orange hydroperoxide absorbance | Potency, µM (doses to about 57.1 µM), inactives show at the top dose activity change, negative = inhibition, hits mostly inhibitors | 0.56% of 110,000 active; further: potency means the concentration at half of the fitted maximal effect; on the % scale 0 is the no-effect control and ±100 the full control effect; nearly all actives have a fitted effect of over 60% in size
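Enzyme 50 nM, AA 45 uM, 25 mM Hepes pH 7.5 + 0.01% Triton X-100; cpd preinc 15 min RT, rxn 90 min RT; stop/detect with 200 uM XO + 300 uM Fe(II) in 50 mM H2SO4, 30 min; A573/A405.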
15-hLO inh: inhibitors of human 15-lipoxygenase (ALOX15); P16050; purified 15hLO-1, xylenol orange hydroperoxide absorbance; Potency, µM (doses to about 57.1 µM), inactives show top-dose activity change, negative = inhibition, actives largely listed as inhibitors; 1.4% of 74,000 active; AID 887; further: potency means the concentration at half of the fitted maximal effect; on the % scale 0 is the no-effect control and ±100 the full control effect; nearly all actives have a fitted effect of over 55% in size
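Hydroperoxide formed from arachidonic acid (50 uM) by purified human 15hLO-1 (40 nM) oxidizes ferrous iron, and the ferric-xylenol orange complex is read at 573 versus 405 nm. Compounds were preincubated 15 min; reaction ran 6 min at room temperature.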
Casp7 inh: caspase-7 (human) inhibition, allosteric or competitive; P55210; recombinant caspase-7, Ac-DEVD-AFC fluorescence rate; Potency, µM (highest dose often 57.5 µM), inactives show at the top dose activity change, negative = inhibition, most hits filed as inhibitors; 0.02% of 75,000 active; active means well fitted inhibition curve with a large enough effect in the main read-out, with a control signal flat, not every such curve was filed as active; inconclusive means small, poorly fitted or top-dose-only effect, or a change in a side signal; further: potency means the concentration at half of the fitted maximal effect; % of control where 0% means no effect
Hsp90 TPR2A CRC: confirmation and counter-screen of Hsp90 TPR2A co-chaperone interaction disrupters; AlphaScreen TPR2A-His6 / biotin-Hsp90 peptide binding; activity, negative = inhibition, % at 40 µM or 46 µM, hits read low; 100% of 45 active; shares compounds with Hsp90 Hop PPI;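 active means compound lowering the Hsp90 and TPR2A binding signal, whether or not the linker counterscreen also flagged it as an artifact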
tau ThS displ: compounds binding human tau filaments, displacing Thioflavin S. shares compounds with Tau fil binding. AID 911. 40% of 60 active. Potency, µM. recombinant tau filaments, Thioflavin S fluorescence displacement; calls by dose curve
aSyn ThS displ: compounds binding human alpha-synuclein fibrils, displacing Thioflavin S; shares compounds with Tau fil binding; recombinant alpha-synuclein fibrils, ThS fluorescence displacement; Potency, µM; 40% of 60 active; AID 937; calls by dose curve
Abeta ThS displ: amyloid beta fibril binding by ThS displacement; shares compounds with Tau fil binding; Abeta1-42 fibrillization, thioflavin S fluorescence, overnight 37 C; Potency, µM; 50% of 60 active; AID 956; calls by dose curve
* = called active by the depositor; [ ] = remark or other dose. In the library only some 2.4% were active in any assay of this set; here they are far more common. Unless noted, the call rests on the fitted dose curve; in most records, active means well fitted curve in the direction sought with a large enough effect; inconclusive means small, poorly fitted or top-dose-only effect, or another doubt; inactive means no such curve, though single readings can be large; an effect the other way counts as inactive or inconclusive.

What do the screens show for `Cc1ccc(NC(=O)Nc2cccs2)nc1`?
15-hLO-2 inh: -4%

How did N=c1c(C(=O)NCc2ccc3c(c2)OCO3)cc2c(=O)n3ccccc3nc2n1Cc1cccnc1 do in these assays?
Tau fil binding: inconclusive; Hsp90 Hop PPI: -12%; 15-hLO-2 inh: -5%; 15-hLO inh: inconclusive; Casp7 inh: inconclusive; tau ThS displ: inconclusive; aSyn ThS displ: 7.4µM*; Abeta ThS displ: 10µM*

Results for Cc1cccn2c(=O)c3cc(C(=O)NCc4ccco4)c(=N)n(C(C)C)c3nc12 ?
Tau fil binding: 90%; Hsp90 Hop PPI: -7%; 15-hLO-2 inh: -23%; 15-hLO inh: -16%; Casp7 inh: inconclusive

How did CCC(C)COC(=O)c1ccc(C(=O)O)cc1 (stereo not drawn) do in these assays?
Tau fil binding: -45%; Casp1 inh: -1%; Hsp90 Hop PPI: inconclusive; 15-hLO-2 inh: -7%; 15-hLO inh: 9%; Casp7 inh: 0%; tau ThS displ: inactive; aSyn ThS displ: inactive; Abeta ThS displ: inactive

How did CCOc1ccc(CNc2ccc(N3CCCC3)cc2)cc1 do in these assays?
Tau fil binding: 5µM*; Casp1 inh: -4%; Hsp90 Hop PPI: inconclusive; 15-hLO-2 inh: 5µM*; 15-hLO inh: 3.2µM*; Casp7 inh: -4%; tau ThS displ: inactive; aSyn ThS displ: inconclusive; Abeta ThS displ: 4.3µM*

What do the screens show for `CC(=O)c1ccc2c(c1)Nc1ccccc1S2`?
Tau fil binding: 2µM*; Casp1 inh: -7%; Hsp90 Hop PPI: 2%; 15-hLO-2 inh: -26%; 15-hLO inh: inconclusive; Casp7 inh: -7%; tau ThS displ: 7.7µM*; aSyn ThS displ: 6µM*; Abeta ThS displ: 9µM*

What do the screens show for `Cc1ccc2nc(NC(=O)C3CCCN(S(=O)(=O)c4cccc5nonc45)C3)sc2c1` (stereo not drawn)?
Tau fil binding: inconclusive; Casp1 inh: -6%; Hsp90 Hop PPI: 0%; 15-hLO inh: -14%; Casp7 inh: -8%; tau ThS displ: inactive; aSyn ThS displ: inconclusive; Abeta ThS displ: inactive

What do the screens show for `O=C(O)CCCC(=O)NCCCCc1ccccc1`?
Tau fil binding: 2%; Casp1 inh: 1%; Hsp90 Hop PPI: 2%; 15-hLO-2 inh: 0%; 15-hLO inh: -17%; Casp7 inh: 0%

How did CCCCCCOC(=O)C(C#N)c1nc2ccccc2nc1N1CCN(C)CC1 (stereo not drawn) do in these assays?
Tau fil binding: 1µM*; Casp1 inh: inconclusive; Hsp90 Hop PPI: -20%; 15-hLO-2 inh: 29%; 15-hLO inh: -16%; Casp7 inh: -26%; tau ThS displ: 2.8µM*; aSyn ThS displ: 1.8µM*; Abeta ThS displ: 0.79µM*

What do the screens show for `Nc1ccc(O)c(-c2nc3ccccc3s2)c1`?
Tau fil binding: 3.2µM*; Casp1 inh: inconclusive; Hsp90 Hop PPI: -24%; 15-hLO-2 inh: 23%; 15-hLO inh: inconclusive; Casp7 inh: inconclusive; tau ThS displ: inconclusive; aSyn ThS displ: inconclusive; Abeta ThS displ: 9.2µM*

Results for CC(=O)Oc1ccc(N(C(C)=O)S(=O)(=O)c2cccs2)cc1 ?
Tau fil binding: -2%; Casp1 inh: 0%; Hsp90 Hop PPI: 0%; 15-hLO-2 inh: 0%; 15-hLO inh: 9%; Casp7 inh: 0%

How did CN(C)c1ccc(N/C=C/C(=O)c2ccc(F)cc2)cc1 do in these assays?
Tau fil binding: 3.2µM*; Casp1 inh: -6%; Hsp90 Hop PPI: -23%; 15-hLO-2 inh: inconclusive; 15-hLO inh: -23%; Casp7 inh: -4%; tau ThS displ: 1.1µM*; aSyn ThS displ: 6.2µM*; Abeta ThS displ: 3.4µM*

Results for COC(=O)C1=C(C)NC(C)=C(C(=O)OC)C1c1ccc2ccccc2n1 ?
15-hLO-2 inh: -3%

What do the screens show for `COC(=O)NC(=S)Nc1ccc(Oc2ccc(Cl)cc2)c(Cl)c1`?
15-hLO-2 inh: -20%

Results for O=C(Nc1cccc(C(=O)N2CCOCC2)c1)c1ncn[nH]1 ?
Tau fil binding: 6%; Casp1 inh: 0%; Hsp90 Hop PPI: 25µM*; 15-hLO-2 inh: 0%; 15-hLO inh: 1%; Casp7 inh: -1%; Hsp90 TPR2A CRC: -83*[alpha-screen platform artifact]

What do the screens show for `CCOCCCn1c(=N)c(C(=O)NCc2ccc3c(c2)OCO3)cc2c(=O)n3cccc(C)c3nc21`?
Tau fil binding: 0.63µM*; Casp1 inh: inconclusive; Hsp90 Hop PPI: -5%; 15-hLO-2 inh: -7%; 15-hLO inh: -8%; Casp7 inh: inconclusive; tau ThS displ: 9.5µM*; aSyn ThS displ: 2.2µM*; Abeta ThS displ: 3µM*

What do the screens show for `N#C/C(=C\N1CCNC1=S)C(=O)c1ccc2ccccc2c1`?
Tau fil binding: -27%[11.4 µM]; Casp1 inh: -2%[11.5 µM]; Hsp90 Hop PPI: -4%[11 µM]; 15-hLO-2 inh: -2%[11.4 µM]; 15-hLO inh: 4%[11.4 µM]; Casp7 inh: -5%[11.5 µM]

What do the screens show for `O=C(COc1ccccc1O)Nc1ccccc1Cl`?
Tau fil binding: -41%; Casp1 inh: 0%; Hsp90 Hop PPI: inconclusive; 15-hLO inh: 6%; Casp7 inh: -4%; tau ThS displ: inactive; aSyn ThS displ: inactive; Abeta ThS displ: inactive

Results for CNc1cc(-c2ccccc2CN(C)C)ncn1 ?
Tau fil binding: 0%; Casp1 inh: 1%; Hsp90 Hop PPI: 2%; 15-hLO-2 inh: -2%; 15-hLO inh: 15%; Casp7 inh: 0%

What do the screens show for `CO/N=C(\c1nonc1N)N1CCN(c2ccc([N+](=O)[O-])cc2Cl)CC1`?
15-hLO-2 inh: 10%

What do the screens show for `Cc1cccn2c(=O)c3cc(C#N)c(=N)n(CCN4CCOCC4)c3nc12`?
Tau fil binding: 2%; Hsp90 Hop PPI: -2%; 15-hLO-2 inh: -9%; 15-hLO inh: 5%; Casp7 inh: inconclusive

From PubChem
